Screens deposited in PubChem BioAssay by Broad Institute.
CDK5 p35 inh: inhibitors of human CDK5/p35 kinase. Q00535+Q15078. Recombinant CDK5/p35, ADP-Glo luminescence, 60 min. inhibition, % at 10 µM. hit rate 0.01% among 330,000. AID 488839;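 active = highest replicate inhibition of at least 50% and at least 75% of replicates reaching 50%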;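 note: plate controls were DMSO neutral control for no effect and GW8510 at 10 µM for full effect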
Target sequence (Q00535 whole entry, looked up): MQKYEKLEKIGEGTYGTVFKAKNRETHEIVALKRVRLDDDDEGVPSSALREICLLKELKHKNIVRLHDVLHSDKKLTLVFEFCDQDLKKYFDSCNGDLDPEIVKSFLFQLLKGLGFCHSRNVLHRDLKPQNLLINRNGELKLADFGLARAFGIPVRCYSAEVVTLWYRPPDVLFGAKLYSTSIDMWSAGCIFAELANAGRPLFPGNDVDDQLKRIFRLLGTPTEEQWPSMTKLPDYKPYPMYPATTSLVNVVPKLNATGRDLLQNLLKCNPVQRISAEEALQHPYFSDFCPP
Target sequence (Q15078 whole entry, looked up): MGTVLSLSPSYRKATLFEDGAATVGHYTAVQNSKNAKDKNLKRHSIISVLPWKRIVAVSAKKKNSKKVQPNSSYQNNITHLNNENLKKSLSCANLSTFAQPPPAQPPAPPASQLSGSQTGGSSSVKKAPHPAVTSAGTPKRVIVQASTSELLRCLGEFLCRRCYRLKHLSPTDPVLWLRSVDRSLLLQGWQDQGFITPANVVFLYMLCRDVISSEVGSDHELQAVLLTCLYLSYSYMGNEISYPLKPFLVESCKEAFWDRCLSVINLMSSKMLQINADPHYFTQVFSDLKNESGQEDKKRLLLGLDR
FGF22 binding: binders of recombinant human FGF22 by thermal shift; Q9HCT0; SYPRO orange fluorescence; percent of sucrose octasulfate shift, DMSO zero; activity (Tm shift, normalised), % at 9.99 µM; hit rate 1.5% among 340,000;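 active = mean Tm shift, scaled 0 neutral to 100 positive control, at about 1.3% or above, every replicate too, limit read from the data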
dFosB act: activators of mouse delta FosB homodimer. purified delta FosB, TAMRA-CDK5 oligo fluorescence polarization; percent of positive-control signal above neutral wells. activation, % at 25 µM. hit rate 0.99% among 340,000. AID 493131;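 active = mean activation above about 17%, with every replicate also reaching it, limit read from the data, passing the limit was not always enough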
PglD inh: inhibitors of Campylobacter jejuni PglD acetyltransferase; AID 602405; inhibition, % at 12.5 µM; hit rate 0.098% among 360,000; purified PglD enzyme, DTNB colorimetric CoA detection; in the data active = inhibition above about 16%, passing the limit was not always enough
PvdQ acylase: blocks Pseudomonas aeruginosa PvdQ acylase activity. purified PvdQ acylase, fluorescence plate reader. AID 488965. inhibition, % at 10 µM. hit rate 0.063% among 340,000; in the data active = inhibition above about 30%, passing the limit was not always enough;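 note: 0% = vehicle neutral wells and 100% = reference inhibitor wells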
SIRT5 block: blocks human SIRT5 desuccinylation of peptide | Q9NXA8 | Purified SirT5, succinyl-peptide AMC, trypsin-coupled fluorescence | inhibition, % at 15 µM | hit rate 1.1% among 330,000; in the data active = inhibition above about 15%
Numbers without * were called inactive; nt = no result given. In the library only some 2.8% were active in any assay of this set; here they are far more common.

SMILES	CDK5 p35 inh	FGF22 binding	dFosB act	PglD inh	PvdQ acylase	SIRT5 block
Cc1ccc(S(=O)(=O)N[C@H]2CC[C@@H](CCNC(=O)Nc3ccc(Cl)cc3)O[C@H]2CO)cc1	nt	0	nt	1	nt	103*
CC(C)CC(N)c1csc(Nc2ccccn2)n1 (stereo not drawn)	nt	0	nt	3	nt	0
COc1ccc(-c2cc(-c3cc(C)ccc3O)[nH]n2)cc1	-9	42	1	nt	3	-4
C[C@@H]1CCCCO[C@H](CN(C)Cc2ccncc2)[C@@H](C)CN([C@H](C)CO)C(=O)c2cc(NC(=O)Nc3ccc4c(c3)OCO4)ccc2O1	nt	0	nt	-3	nt	-3
CC(C)c1ccc(/C=N/Nc2ccc(C(=O)O)cc2)cc1	-2	44*	-7	nt	9	3
Cc1ccc(S(=O)(=O)Nc2cccnc2)c(C)c1C	-3	0	0	-2	-12	15*
C[C@@H]1CN([C@@H](C)CO)S(=O)(=O)c2ccc(/C=C/c3ccccc3)cc2O[C@@H]1CN(C)Cc1ccccc1	nt	0	nt	9	nt	19*
Cc1ccc(S(=O)(=O)N(C)C[C@H]2OCCCC[C@H](C)Oc3ccc(NS(=O)(=O)c4cn(C)cn4)cc3C(=O)N([C@H](C)CO)C[C@@H]2C)cc1	nt	0	nt	1	nt	0
C[C@@H]1CN([C@@H](C)CO)C(=O)Cc2cc(NS(=O)(=O)c3ccc(Cl)cc3)ccc2O[C@H]1CN(C)Cc1ccc(Cl)c(Cl)c1	nt	0	nt	-2	nt	26*
CN(Cc1nccn1C)C(=O)CC1C(=O)NCCN1Cc1ccccc1C(F)(F)F (stereo not drawn)	2	0	-3	-2	-10	17*
Cc1c(N)cc(S(=O)(=O)O)cc1NC(=O)c1cccc([N+](=O)[O-])c1	-5	0	-4	-2	10	28*
Cc1ccc(C(=O)COC(=O)CN2C(=O)C3C4CC(C(Br)C4Br)C3C2=O)cc1 (stereo not drawn)	-2	0	13	2	-5	102*
N#C/C(=C(/O)CSc1ncn[nH]1)c1nc2ccccc2[nH]1	3	44*	-10	nt	9	-3
CO[C@H]1CN(C)C(=O)c2cc(NC(=O)Nc3cccc(F)c3)ccc2OC[C@@H](C)NC[C@H]1C	nt	0	nt	4	nt	-11
COc1ccc(S(=O)(=O)N(C)C[C@H]2Oc3ccc(NC(=O)Nc4ccc(F)cc4)cc3C(=O)N([C@H](C)CO)C[C@H]2C)cc1	nt	0	nt	3	nt	21*
CC(=O)Nc1cccc(-c2ccnc3c2CC(C(=O)NCc2ccncc2)O3)c1 (stereo not drawn)	nt	0	nt	5	nt	nt
CC(C)N(C(=O)Cn1cc(SCC(=O)NCc2ccco2)c2ccccc21)C(C)C	0	1.7*	-8	-2	-15	1
O=C(/C=C/c1ccc(F)cc1)N1CCCN(C(=O)/C=C/c2ccc(F)cc2)CC1	1	nt	-1	-8	-1	nt
O=C(/C(=C/O)N=Nc1cccc(C(F)(F)F)c1)c1ccccc1	0	43*	-2	nt	1	3
NS(=O)(=O)c1cccc2c1c([N+](=O)[O-])cc1nc(O)c(O)nc12	-1	0	5	0	-4	16*
COc1ccc(C2=C(C=O)Cc3ccccc3O2)cc1	1	0	-13	nt	110*	0
C[C@@H]1CCCCO[C@H](CN(C)C(=O)Nc2ccc(F)cc2)[C@H](C)CN([C@@H](C)CO)C(=O)c2cc(NS(=O)(=O)c3ccc(Cl)cc3)ccc2O1	nt	nt	nt	7	nt	-5
C[C@H](CO)N1C[C@H](C)[C@H](CN(C)Cc2ccccc2)Oc2ccc(NC(=O)CCCCCC(=O)Nc3ccccc3N)cc2CC1=O	nt	0	nt	0	nt	0
Cc1ccc(S(=O)(=O)N2C[C@H](O)COC[C@H]3O[C@@H](CC(=O)NCc4ccc(Cl)c(Cl)c4)CC[C@@H]32)cc1	nt	0	nt	1	nt	-1
CC(C)NC(=O)Nc1cccc2c1O[C@@H](CN(C)CC1CCCCC1)[C@H](C)CN([C@@H](C)CO)C2=O	nt	0	nt	nt	nt	4
CC(=O)N1[C@@H]2CN(C(=O)c3ccccc3)c3ccccc3[C@@H]2[C@@H]1CO	nt	1	nt	1	nt	-1
Cc1cc(OCC(=O)NCc2cccnc2)c2c(C)cc(=O)oc2c1	nt	0	-6	0	0	-7
O=C1CC(c2cccc(F)c2)c2c(c3ccccc3[nH]c2=O)O1 (stereo not drawn)	0	43*	12	nt	-13	0
